Source: PubChem
Shown are actives, neighbours in structure and some others; about 2.7% of the full set was active somewhere.
PGC1a acetyl inh: PGC1a acetylation modulation, inhibitor mode. actives 0.17% (n = 350,000). inhibition, % at 15.6 µM. U2OS PGC1a acetylation, AlphaScreen anti-acetyl-lysine; with virally co-expressed GCN5 acetyltransferase;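 active means every replicate shows inhibition of at least 40%; inconclusive means mean inhibition at least 40% but some replicate below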;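 further: 0% = neutral control wells and 100% = positive control wells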
PAX8 inh HTS: inhibitors of PAX8 transcriptional activity in RMG-I cells; RMG-I TPO-luciferase reporter, SteadyGlo, 24 h; inhibition, % at 12.6 µM; actives 1.2% (n = 360,000);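 active means mean replicate inhibition at least 60% with every replicate also reaching 60%; inconclusive means only one of the two criteria is met; inactive means mean below 60% and not all replicates reaching 60%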;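 further: luciferase light reporting Pax8 driven TPO promoter activity; plate controls were median of neutral control wells for no effect and mitoxantrone controls for full effect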
GSIS activator: primary screen for activators of insulin secretion dependent on glucose, INS-1E cells, GLuc reporter luminescence | INS-1E GLuc reporter insulin secretion, 2-3 h | activation, % at 16.6 µM | actives 0.61% (n = 370,000) | AID 743287;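 active means lowest replicate activation of at least 40%, so every replicate reaches that level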;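 further: 0% = median of neutral control wells and 100% = median of IBMX positive control wells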
Env fusion inh: blocks HIV Env-driven cell-cell fusion; inhibition, % at 12.3 µM; AID 651610; HeLa-JRFL Env/CEM21 cell fusion, luciferase; actives 1.1% (n = 360,000);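 active means mean replicate inhibition score of at least 50 and every replicate individually at or above 50; inconclusive means only one of the two criteria met; inactive means mean below 50 and not all replicates reaching 50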;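 further: 0% = plate neutral controls and 100% = maraviroc near 300 nM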
F508del corr: correctors of CFTR F508del function in bronchial epithelial cells | CFBE cells, YFP halide quenching; stimulated with forskolin plus potentiator P3; % fluorescence drop versus neutral controls | activity (quench increase), % at 7.58 µM | AID 720511 | actives 0.36% (n = 350,000);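 active means mean added fluorescence quench of at least 8% versus neutral control, with both replicates also reaching 8%; inconclusive means only one of the mean or replicate conditions met; inactive means mean below 8% and not both replicates reaching 8%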;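 further: cells transiently co-express mutant CFTR-F508del with the halide-sensitive YFP; corrector assay measuring rescue of mutant channel to the surface after 24 h compound exposure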
EWS-Fli block: blocks EWS/Fli oncoprotein-driven transcription. A673 NR0B1-luciferase reporter, viability-normalised. inhibition, % at 12.6 µM. actives 0.67% (n = 350,000);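 active means mean inhibition of at least 50% after viability correction, with every replicate also passing that limit; inconclusive means mean reaches 50% but only one of two replicates passes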;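 further: firefly luciferase signal divided by Alamar Blue viability fluorescence both relative to DMSO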
Numbers without * were called inactive; ? = inconclusive; . = not tested or not shown; ! = repeats disagree; [ ] = another dose, or the depositor's remark.

SMILES	PGC1a acetyl inh	PAX8 inh HTS	GSIS activator	Env fusion inh	F508del corr	EWS-Fli block
C#CCN(C[C@@H]1[C@@H](OC(=O)NCC2CCCCC2)[C@@H](OC(=O)NCC2CCCCC2)Cn2c(=O)ccc(=O)n21)S(=O)(=O)c1ccc(C)cc1	91.4*	115.9*	-27.6	.	-5.6	38.2
CCCCc1nc(Cl)c(CO)n1Cc1ccc(-c2ccccc2-c2nn[nH]n2)cc1	-0.2	-13.6	-10.5	-2.9	8.1*	-1.7
OC[C@H]1[C@H](c2ccc(C#CC3(O)CCCC3)cc2)[C@H]2CN(Cc3ccccc3F)CCCCN21	3.1	3.6	15.1	.	8.9*	2.4
Cc1cc(C(F)F)n2ncc(C(=O)NCc3ccccc3)c2n1	-4.9	3.6	.	-47.0	.	.
Cc1cc(NC(=O)c2ccccc2F)n(-c2nc3ccccc3[nH]2)n1	-31.3	-17.6	64.3*	-72.1	.	.
C[C@H]1CN([C@@H](C)CO)C(=O)c2cccc(NS(=O)(=O)c3ccc(F)cc3)c2O[C@@H]1CN(C)Cc1ccc(C(=O)O)cc1	-5.3	.	29.0	.	1.1	5.0
C[C@H]1CN([C@@H](C)CO)C(=O)c2ccccc2-c2ccccc2CO[C@@H]1CN(C)C(=O)Nc1cccc(Cl)c1Cl	.	.	4.3	.	.	.
COC/C=C/C1=CC2=CC(=O)C(C)(OC(=O)c3cnc4ccccc4n3)C(=O)C2=CN1Cc1ccccc1 (stereo not given)	10.2	80.1*	.	-18.7	-0.5	-2.4
CCN(CC)c1ccc(/C=N/N=C(N)N)c(O)c1	11.2	11.5	1.7	-142.7	3.3	54.4*
N#CCc1nn(-c2ccccc2)c2ncnc(N)c12	.	-15.8	71.4*	-70.0	1.7	-1.9
O=C(COc1ccc(C(=O)O)cc1)Nc1cccc(C(F)(F)F)c1	11.1	0.3	14.0	-3.0	1.2	9.5
C[C@@H]1CN([C@@H](C)CO)C(=O)c2cc(NC(=O)Nc3ccc(F)cc3)ccc2O[C@@H](C)CCCCO[C@@H]1CN(C)Cc1ccncc1	5.9	-11.3	-24.2	-5.1[16.7 µM]	-2.0	0.2
N#Cc1cc(Sc2ccccn2)c([N+](=O)[O-])cc1C#N	0.6	22.7	-0.4	1.7	12.5*	12.4
CC(=O)Nc1ccc(N(CC(O)Cn2c3ccccc3c3ccccc32)S(=O)(=O)c2ccc(C)cc2)cc1 (stereo not given)	.	30.9	-16.9	104.6*	.	5.7
Cc1ccc(C(=O)N/C(=C/c2ccc(Cl)cc2)C(=O)N2CCOCC2)cc1	.	17.7	50.5*	0.5	1.6	0.5
CCCCC(=O)NC(c1cccc([N+](=O)[O-])c1)c1ccc2cccnc2c1O (stereo not given)	14.4	51.2	-7.0	3.7	7.1	28.3
C[C@@H]1CN([C@H](C)CO)C(=O)c2cc(NS(=O)(=O)c3ccc(F)cc3)ccc2O[C@@H]1CN(C)Cc1ccc(C(F)(F)F)cc1	-5.9	115.1*	-14.8	-9.6[16.7 µM]	1.6	68.1*
C[C@@H]1CCCCO[C@H](CN(C)C(=O)C2CCCCC2)[C@H](C)CN([C@@H](C)CO)C(=O)c2cc(NC(=O)Nc3ccc(F)cc3)ccc2O1	-7.7	39.4	-17.0	-3.5[16.7 µM]	-3.2	8.2
CCN(CC)S(=O)(=O)c1ccc(NC2c3ccccc3C(=O)N2Cc2ccc3c(c2)OCO3)cc1 (stereo not given)	.	-16.6	-23.4	67.2*	-0.8	5.3
CCc1ccc(-c2cc(C)no2)cc1S(=O)(=O)NCCCN1CCN(c2ccccc2)CC1	.	60.7*	-12.7	48.9	-2.6	9.3
C[C@@H]1CCCCO[C@@H](CN(C)Cc2ccc(C(=O)O)cc2)[C@H](C)CN([C@@H](C)CO)C(=O)c2cc(NC(=O)c3ccncc3)ccc2O1	-8.0	-11.4	17.1	-17.4[16.7 µM]	-1.0	-2.4
COC(=O)[C@@]12C[C@@H](CC(=O)N3CCN(C(=O)c4ccco4)CC3)C(=O)N(Cc3ccccc3)C1=CCC(C)(C)C2	.	88.1*	-17.6	6.8	4.0	-7.8
Cc1oc2c(Cl)c(Cl)c(O)c(CN(C)C)c2c1C(=O)c1ccc(Cl)cc1	10.9	-42.7	-24.0	64.2*	-7.1	3.5
Cc1ccc(C(=O)Nc2nc(-c3ccccn3)cs2)cc1S(=O)(=O)N1CCOCC1	9.8	81.6*	33.0	54.0	3.1	14.8
C[C@@H]1CN([C@@H](C)CO)C(=O)Cc2cc(NC(=O)Nc3cccc4ccccc34)ccc2O[C@H]1CN(C)S(=O)(=O)c1ccccc1	1.6	16.9	2.1	5.3[16.7 µM]	-3.4	22.4
COC(=O)/C(=C\Nc1cccc(Cl)c1C)c1ncc(C(F)(F)F)cc1Cl	41.3*	.	.	.	.	.
